Assay [1] in a line: Nuclear factor erythroid 2-related factor 2/antioxidant responsive element (Nrf2/ARE) small molecule agonists: qHTS cell viability counter screen in human keratinocytes (AID 1919968; active = well fitted curve in the direction sought with a large enough effect in the repeat runs; an effect the other way counts as inactive or inconclusive; note: nearly all actives have a fitted effect of over 55% in size; note: potency is the fitted concentration of half-maximal effect). The gist of the method: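 KeratinoSens cells (HaCaT keratinocytes stably carrying an ARE-luciferase reporter) were seeded at 1,500 cells/well and rested 5 h at 37 C/5% CO2. They were then exposed to compounds in DMSO for 23 h. Viability was read by CellTiter-Fluor fluorescence after 1 h.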

The nature of assay [2]: Nuclear factor erythroid 2-related factor 2/antioxidant responsive element (Nrf2/ARE) small molecule agonists: luciferase reporter gene qHTS assay in human keratinocytes (AID 1919969). Note: nearly all actives have a fitted effect of over 35% in size.
Assay [3] addresses Gonadotropin-releasing hormone receptor (Homo sapiens) (UniProt P30968). Nature of the assay: Human gonadotropin-releasing hormone receptor (GnRHR) small molecule agonists, calcium flux assay in GnRHR-HEK293 cells (AID 1920063). Note: nearly all actives have a fitted effect of over 35% in size. Put shortly:
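HEK293 cells stably expressing human GnRHR were plated 18 h at 37 °C, loaded with calcium dye 1 h at 37 °C, then given compound in agonist mode; fluorescence (Ex/Em 480/540) read kinetically for 3 min at 1 s intervals.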

Assay [4] addresses KiSS-1 receptor (Homo sapiens) (UniProt Q969F8). Nature of the assay: Human kisspeptin (KISS1R) small molecule agonists, calcium flux assay in KISS1R-HEK293 cells (AID 1920064; active = well fitted curve in the direction sought with a large enough effect in the repeat runs; an effect the other way counts as inactive or inconclusive). Put shortly: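 HEK293 cells stably expressing human KISS1R were plated 18 h at 37 °C, loaded with calcium dye for 1 h at 37 °C, then given compound by pin tool. Fluorescence (Ex/Em 480/540) was read kinetically for 3 min.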

Assay [5] in a line: G protein-coupled receptor (GPCR) small molecule agonists, calcium flux assay: HEK293 wild type cell line counter screen (AID 1920065). The gist of the method:
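Cells were plated and cultured 18 h at 37 C/5% CO2, then loaded with calcium dye for 1 h at 37 C. Compounds in DMSO were pin-transferred in agonist mode, and fluorescence (Ex/Em 480/540) was read kinetically for 3 min at 1 s intervals.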

Assay [6] can be described thus: p53 small molecule agonists, cell-based qHTS assay with human liver microsomes (AID 1963577). Put shortly: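 Compounds act here after metabolic activation: human liver microsomes and NADPH, both at 0.5 mg/mL final, were co-added to p53RE-bla cells. Incubation ran 16 h at 37 C, followed by LiveBLAzer detection.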
A short description of assay [7]: p53 small molecule agonists, cell-based qHTS assay with rat liver microsomes (AID 1963578). Put shortly:
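Read-out is beta-lactamase reporter fluorescence (LiveBLAzer, 2 h, room temperature, dark) in p53RE-bla cells treated 16 h at 37 C with compound, rat liver microsomes and NADPH, both 0.5 mg/mL final.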

Assay [8] is described as follows: p53 small molecule agonists, cell-based qHTS assay with human liver microsomes: qHTS cell viability counter screen (AID 1963579). Note: nearly all actives have a fitted effect of over 45% in size. The gist of the method:
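Cells carrying the p53 response-element beta-lactamase reporter are treated for 16 h at 37 C with test compounds in the presence of human liver microsomes and NADPH (both 0.5 mg/mL final); ATP-based CellTiter-Glo luminescence then reports viability.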

A short description of assay [9]: p53 small molecule agonists, cell-based qHTS assay with rat liver microsomes: qHTS cell viability counter screen (AID 1963580). Note: nearly all actives have a fitted effect of over 45% in size. Note: potency is the fitted concentration of half-maximal effect. Put shortly: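 p53RE-bla HCT-116 cells were exposed 16 h at 37 C to compounds with rat liver microsomes (0.5 mg/mL) and NADPH (0.5 mg/mL). Viability was measured in the same wells as ATP content by CellTiter-Glo luminescence.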
A short description of assay [10]: p53 small molecule agonists, cell-based qHTS assay: qHTS cell viability counter screen (AID 1963581). Note: nearly all actives have a fitted effect of over 45% in size. Put shortly:
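p53RE-bla HCT-116 cells were exposed to compounds for 16 h at 37 C; after the beta-lactamase FRET read in the same wells, CellTiter-Glo was added and luminescence (intracellular ATP) read after 30 min at room temperature.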

The target in assay [11] is 5-hydroxytryptamine receptor 2A (Homo sapiens) (UniProt P28223). Nature of the assay: 5-hydroxytryptamine receptor 2A (HTR2A) small molecule agonists, cell-based qHTS assay (AID 1963587). Note: nearly all actives have a fitted effect of over 30% in size. The gist of the method:
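CHO cells stably expressing human HTR2A, plated 18 h, loaded with calcium dye 1 h at 37 C. Agonist mode: compounds added and intracellular calcium fluorescence recorded kinetically for 2 min at 1 sec intervals.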

The target in assay [12] is Muscarinic acetylcholine receptor M1 (Homo sapiens) (UniProt P11229). Nature of the assay: Cholinergic receptor muscarinic 1 (CHRM1) small molecule antagonists, cell-based qHTS assay (AID 1963588). Note: nearly all actives have a fitted effect of over 40% in size. Put shortly:
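CHRM1-CHO calcium-flux assay, antagonist mode. Cells were seeded 18 h, dye-loaded 1 h at 37 C and given compound for 5 min at RT, then acetylcholine was added at 50nM. FDSS fluorescence was read 3 min; 15 concentrations, three runs.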

A short description of assay [13]: cAMP Responsive Elements (CRE) small molecule antagonists, cell-based qHTS assay (AID 1963591; active = well fitted inhibition curve with a large enough effect in the signal ratio in the repeat runs, not every such curve was filed as active; the % refers to the signal ratio). The gist of the method:
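CRE-bla HEK293T cells were plated 18 h at 37 °C/5% CO2, pinned with compound in DMSO, then stimulated with NKH477 at 0.25 uM final for 3 h. LiveBLAzer B/G FRET substrate was added and plates incubated 2 h at room temperature.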

The target in assay [14] is Beta-2 adrenergic receptor (Homo sapiens) (UniProt P07550). In words: Adrenergic beta2 receptor (ADRB2) small molecule antagonists, cell-based qHTS assay (AID 1963592). Note: series mostly up to about 92 µM; nearly all actives have a fitted effect of over 50% in size. Put shortly:
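Cells (CHO, stable ADRB2 overexpression) incubated 18-20hr at 37C; compounds added from DMSO; agonist mix (1nM isoproterenol, 100uM IBMX, 25uM Ro-20-1724) added; 0.5hr RT; d2-cAMP and anti-cAMP-cryptate added; 1hr RT; 665/615 nm read.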

In assay [15] the target is D(2) dopamine receptor (Homo sapiens) (UniProt P14416). Nature of the assay: Dopamine D2 receptor (DRD2) small molecule agonists, cell-based qHTS assay (AID 1963594). Note: nearly all actives have a fitted effect of over 35% in size. The gist of the method: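 HEK293 cells stably expressing human DRD2, pre-treated with PDE inhibitor Ro20-1724 (0.1 mM final) and compound 10 min at room temperature, then stimulated with NKH477 (200nM […]) for 30 min. cAMP read by HTRF (665/620 nm).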

Assay [16] has the same target. Nature of the assay: Dopamine D2 receptor (DRD2) small molecule antagonists, cell-based qHTS assay (AID 1963595; active = well fitted inhibition curve with a large enough effect in the signal ratio in the repeat runs, with a control signal flat; the % refers to the signal ratio). Put shortly: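 HTRF cAMP read-out at 665 and 620 nm emission (340 nm excitation). Antagonist mode: compounds were tested against 12 nM quinpirole in DRD2-HEK293 cells, with 200 nM NKH477 raising cAMP and 0.1 mM Ro20-1724 blocking its breakdown.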
The nature of assay [17]: p53 small molecule agonists, cell-based qHTS assay (AID 1963582; active = well fitted activation curve with a large enough effect in the signal ratio in the repeat runs, not every such curve was filed as active; the % refers to the signal ratio; note: potency is the fitted concentration of half-maximal effect). Put shortly: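 p53RE-bla beta-lactamase reporter cells rested 5 h at 37 C/5% CO2, then received compounds in DMSO by pin transfer and were incubated 16 h at 37 C. LiveBLAzer B/G FRET substrate was loaded for 2 h at room temperature before fluorescence reading.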
Assay [18] has as its target 5-hydroxytryptamine receptor 2A (Homo sapiens) (UniProt P28223). Nature of the assay: 5-hydroxytryptamine receptor 2A (HTR2A) small molecule antagonists, cell-based qHTS assay (AID 1963586). Note: nearly all actives have a fitted effect of over 45% in size. The gist of the method: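 Antagonist-mode intracellular calcium assay: DOI (4 nM) added after 5 min compound pre-incubation at room temperature to dye-loaded HTR2A-CHO cells. Fluorescence followed for 3 min, sampled every second.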

Assay [19] is described as follows: cAMP Responsive Elements (CRE) small molecule agonists, cell-based qHTS assay (AID 1963590). The gist of the method:
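CRE-bla HEK 293T cells in DMEM with 10% dialyzed FBS, NEAA, pyruvate and 25 mM HEPES were plated 18 h at 37 C/5% CO2, then exposed to compounds in DMSO for 3 h before LiveBLAzer B/G FRET substrate addition.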

The target of assay [20] is Beta-2 adrenergic receptor (Homo sapiens) (UniProt P07550). Nature of the assay: Adrenergic beta2 receptor (ADRB2) small molecule agonists, cell-based qHTS assay (AID 1963593).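 Note: CHO cells stably overexpressing human ADRB2.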 Put shortly:
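CHO cells stably over-expressing ADRB2 were plated overnight at 37C, then dosed with compounds plus a stimulation mix containing 100uM IBMX and 25uM Ro-20-1724 for 0.5hr at room temperature. cAMP was measured by HTRF competition, 1hr.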

The values that follow come from PubChem BioAssay (Tox21).

“And” between values parts separate entries of the source, which are not always exact repeats. Identical values can stand only once. Results filed as inconclusive are left out. Some structures have more than one record in an assay (separate samples or runs), and their calls can disagree. The source made the active and inactive calls. Unless noted, calls come from the whole dose curve.

Sequence of D(2) dopamine receptor (Homo sapiens) (P14416 whole entry, looked up): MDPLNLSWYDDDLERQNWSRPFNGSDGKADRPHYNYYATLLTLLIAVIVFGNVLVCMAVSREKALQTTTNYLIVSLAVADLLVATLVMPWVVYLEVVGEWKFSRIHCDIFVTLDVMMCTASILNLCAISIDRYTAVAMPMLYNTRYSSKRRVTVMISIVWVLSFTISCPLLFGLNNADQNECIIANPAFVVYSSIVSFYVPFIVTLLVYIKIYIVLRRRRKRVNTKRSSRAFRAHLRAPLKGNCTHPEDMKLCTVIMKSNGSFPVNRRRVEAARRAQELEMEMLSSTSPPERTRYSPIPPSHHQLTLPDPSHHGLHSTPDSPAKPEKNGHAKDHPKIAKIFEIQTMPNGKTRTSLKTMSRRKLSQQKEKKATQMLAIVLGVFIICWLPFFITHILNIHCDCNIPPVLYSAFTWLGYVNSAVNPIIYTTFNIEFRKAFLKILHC
Sequence of Beta-2 adrenergic receptor (Homo sapiens) (P07550 whole entry, looked up): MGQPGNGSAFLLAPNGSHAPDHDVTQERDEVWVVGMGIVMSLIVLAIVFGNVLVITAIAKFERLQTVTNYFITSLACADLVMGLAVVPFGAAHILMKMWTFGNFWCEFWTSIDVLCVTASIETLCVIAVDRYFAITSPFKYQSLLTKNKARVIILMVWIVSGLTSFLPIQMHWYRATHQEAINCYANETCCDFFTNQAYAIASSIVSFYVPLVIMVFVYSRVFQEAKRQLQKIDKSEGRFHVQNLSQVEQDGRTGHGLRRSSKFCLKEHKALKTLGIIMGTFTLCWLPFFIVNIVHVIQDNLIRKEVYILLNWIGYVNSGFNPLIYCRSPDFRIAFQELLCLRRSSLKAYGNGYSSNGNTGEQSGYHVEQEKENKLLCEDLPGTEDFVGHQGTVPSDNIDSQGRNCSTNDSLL
Sequence of Gonadotropin-releasing hormone receptor (Homo sapiens) (P30968 whole entry, looked up): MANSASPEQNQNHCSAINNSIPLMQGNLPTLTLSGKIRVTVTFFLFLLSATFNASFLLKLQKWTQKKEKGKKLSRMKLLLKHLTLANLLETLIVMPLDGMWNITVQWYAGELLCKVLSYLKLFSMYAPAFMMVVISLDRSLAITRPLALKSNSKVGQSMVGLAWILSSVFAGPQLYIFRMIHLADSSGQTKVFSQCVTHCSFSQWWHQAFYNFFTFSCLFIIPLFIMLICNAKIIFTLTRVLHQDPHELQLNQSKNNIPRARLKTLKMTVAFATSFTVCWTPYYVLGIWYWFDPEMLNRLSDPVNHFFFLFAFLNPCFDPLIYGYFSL
Sequence of KiSS-1 receptor (Homo sapiens) (Q969F8 whole entry, looked up): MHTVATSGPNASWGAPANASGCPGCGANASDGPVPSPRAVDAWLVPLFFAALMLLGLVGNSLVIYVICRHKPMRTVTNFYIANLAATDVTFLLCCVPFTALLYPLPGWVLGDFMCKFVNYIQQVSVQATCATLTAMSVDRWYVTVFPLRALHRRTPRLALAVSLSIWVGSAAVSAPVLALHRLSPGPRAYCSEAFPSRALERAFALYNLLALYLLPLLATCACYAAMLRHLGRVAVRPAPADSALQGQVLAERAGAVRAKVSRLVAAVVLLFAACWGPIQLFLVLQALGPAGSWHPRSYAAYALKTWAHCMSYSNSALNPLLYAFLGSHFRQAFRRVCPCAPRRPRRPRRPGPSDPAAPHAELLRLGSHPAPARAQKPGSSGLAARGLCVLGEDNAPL
Sequence of 5-hydroxytryptamine receptor 2A (Homo sapiens) (P28223 whole entry, looked up): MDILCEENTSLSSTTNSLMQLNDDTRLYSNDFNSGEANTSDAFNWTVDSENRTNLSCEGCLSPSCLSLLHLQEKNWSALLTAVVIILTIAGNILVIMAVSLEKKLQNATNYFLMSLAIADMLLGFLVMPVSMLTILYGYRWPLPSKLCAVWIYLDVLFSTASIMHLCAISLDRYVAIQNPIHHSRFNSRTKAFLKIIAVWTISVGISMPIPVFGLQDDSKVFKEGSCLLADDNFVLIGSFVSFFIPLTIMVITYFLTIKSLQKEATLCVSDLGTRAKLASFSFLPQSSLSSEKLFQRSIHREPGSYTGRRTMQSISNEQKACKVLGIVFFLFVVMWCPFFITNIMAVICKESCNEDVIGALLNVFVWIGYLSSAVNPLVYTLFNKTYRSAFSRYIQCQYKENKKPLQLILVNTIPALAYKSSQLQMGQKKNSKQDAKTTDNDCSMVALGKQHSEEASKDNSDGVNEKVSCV
Sequence of Muscarinic acetylcholine receptor M1 (Homo sapiens) (P11229 whole entry, looked up): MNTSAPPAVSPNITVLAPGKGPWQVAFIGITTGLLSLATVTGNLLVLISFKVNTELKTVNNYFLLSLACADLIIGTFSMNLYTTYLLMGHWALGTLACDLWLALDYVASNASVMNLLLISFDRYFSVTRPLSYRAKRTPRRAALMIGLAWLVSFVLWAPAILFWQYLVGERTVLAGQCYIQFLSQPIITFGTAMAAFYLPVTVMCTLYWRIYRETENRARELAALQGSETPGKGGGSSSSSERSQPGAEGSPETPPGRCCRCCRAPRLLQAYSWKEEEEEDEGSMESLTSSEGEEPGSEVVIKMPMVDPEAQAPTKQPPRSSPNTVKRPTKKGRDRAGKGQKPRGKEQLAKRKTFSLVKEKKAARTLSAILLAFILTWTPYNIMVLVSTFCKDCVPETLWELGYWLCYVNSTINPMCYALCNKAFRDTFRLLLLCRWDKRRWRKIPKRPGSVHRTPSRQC

Consider `O=C(c1ccc(O)cc1)c1ccc(O)cc1O`, for which the Potency entry in assay [1], in assay [2], in assay [3], in assay [4], in [5] and in [6] was “inactive” throughout. In addition, the Potency result in assay [7], in assay [8], in [9], in [10], in assay [11] and in assay [12] was “inactive” in each case. Besides, the Potency result in assay [13], in [14], in assay [15] and in assay [16] was “inactive” in each case.

Regarding `CCC(=O)O`, the Potency entry in assay [1], in [2], in assay [3], in [4], in [5] and in assay [6] was “inactive” in each case. In addition, the Potency result in assay [7], in [8], in [9], in assay [17], in [18] and in assay [11] was “inactive” throughout. The Potency entry in assay [12], in [19], in [13], in [14], in assay [20] and in assay [15] was “inactive” throughout. In addition, in assay [16], the Potency result was “inactive”.

As to `Cc1ccccc1C(OCCN(C)C)c1ccccc1` (configuration not stated), the Potency result in assay [1], in [2], in assay [3], in assay [4], in [5] and in [6] was “inactive” each time. Also, the Potency entry in [7], in [8], in assay [9], in [19], in assay [13] and in assay [14] was “inactive” throughout. Moreover, the Potency result in [15] and in [16] was “inactive” in each case.

Regarding `C=C(C)C(=O)O`, the Potency entry in assay [1], in [2], in assay [3], in assay [4], in [5] and in assay [6] was “inactive” throughout. Besides, the Potency result in assay [7], in [8], in assay [10], in [17], in assay [18] and in assay [11] was “inactive” in each case. The Potency result in [12], in assay [19], in assay [13], in [14], in assay [20] and in assay [15] was “inactive” each time. Moreover, the Potency entry in assay [16] is “inactive”.

As for `C[C@]12CC[C@@H]3c4ccc(O)cc4C[C@@H](CCCCCCCCCS(=O)CCCC(F)(F)C(F)(F)F)[C@H]3[C@@H]1CC[C@@H]2O` (some centres not stated), the Potency entry in assay [1] is “inactive and 4.73 µM (active)”. Moreover, the Potency entry in [2], in assay [3], in assay [4], in assay [5], in [6] and in [7] was “inactive” in each case. Besides, the Potency entry in [8], in assay [9], in [17], in assay [18], in assay [11] and in [12] was “inactive” throughout. The Potency entry in assay [19], in [14], in assay [15] and in assay [16] was “inactive” each time.

In the case of `CCN1CCCC1=O`, the Potency entry in assay [1], in assay [2], in [3], in assay [4], in [5] and in [6] was “inactive” throughout. The Potency entry in assay [7], in [8], in [9], in assay [10], in [18] and in [19] was “inactive” throughout. Also, the Potency result in assay [13], in [14], in assay [20], in assay [15] and in assay [16] was “inactive” each time.

Take `O=c1[nH]cc(F)c(=O)[nH]1`: the Potency in assay [1] was 5.65 µM (active) and inactive; in assay [9] it was 47.5 µM (active) and inactive; in assay [17], 2.63 µM (active) and 7.93 µM (active). Further, the Potency result in assay [2], in assay [3], in assay [4], in assay [5], in assay [6] and in assay [7] was “inactive” throughout. The Potency entry in assay [8], in assay [19], in assay [13], in [14], in assay [15] and in [16] was “inactive” each time.
